Results as given in PubChem BioAssay (Tox21).
Inconclusive results are not listed. A number with no mark means an inactive call. Active and inactive are the calls of the source. Calls follow the shape of the dose curve; as a rule, active = well fitted cell-killing curve with a large enough effect in the repeat runs; inconclusive = weak or mixed curves, or effect the other way; inactive = flat fitted curve, though single readings scatter.

Experiment: cAMP Responsive Elements (CRE) small molecule antagonists, cell-based qHTS assay: qHTS cell viability counter screen (AID 2060913); also: nearly all actives have a fitted effect of over 40% in size
Settings: CRE-bla HEK293T viability, CellTiter-Glo luminescence, 5 h; series mostly up to 92.4 µM; viability change, negative = cytotoxic: at the top concentration
In short: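 Cytotoxicity counter screen multiplexed with the CRE-bla antagonist read: HEK293T cells in DMEM with dialyzed FBS and 25 mM HEPES were treated 3 hrs under 0.25 uM final NKH477, then viability measured by CellTiter-Glo luminescence.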
% is scaled to controls: 0 for no effect and ±100 for the full control effect; potency is read from the fitted curve at half-maximal effect.

With CCOc1cc(Oc2ccc(C(F)(F)F)cc2Cl)ccc1[N+](=O)[O-] as the compound, how does the Potency read?
Its Potency is “inactive”.

Which Potency does the source give for COc1ccc(CO)cc1 here?
The Potency was “inactive”.

Which “viability change, negative = cytotoxic” value does the source give for CCNc1nc(NC(C)C)nc(OC)n1 here?
The value was 6.1%.

Which Potency does the source give for CC1CCC(C(C)C)C(OC(=O)c2ccccc2N)C1 (stereo not given) here?
Its Potency is 47.9 µM (active).

With CCCN(CCC)c1c([N+](=O)[O-])cc(S(C)(=O)=O)cc1[N+](=O)[O-] as the compound, how does the “viability change, negative = cytotoxic” value read?
The value was 0.363%.

For Clc1ccc(-c2ccc(Cl)c(Cl)c2Cl)c(Cl)c1Cl, which “viability change, negative = cytotoxic” value is on record?
The value was -9.4%.

With O=c1oc2ccccc2c(O)c1Cc1c(O)c2ccccc2oc1=O as the compound, how does the “viability change, negative = cytotoxic” value read?
The value was -1.04% [at 42.5 µM].

Which “viability change, negative = cytotoxic” value does the source give for CCOP(=S)(OCC)Oc1cc(-c2ccccc2)on1 here?
Its value is -9.96%.

With C[C@H]1CCCC(=O)CCC/C=C/c2cc(O)cc(O)c2C(=O)O1 as the compound, how does the Potency read?
Its Potency is “inactive”.

With C1CCNCC1 as the compound, how does the “viability change, negative = cytotoxic” value read?
Its value is -1.91%.

With COP(=S)(OC)Oc1cc(Cl)c(I)cc1Cl as the compound, how does the “viability change, negative = cytotoxic” value read?
The value was -19.3%.

For CCCCOC(=O)CCC(=O)OCCCC, which “viability change, negative = cytotoxic” value is on record?
Its value is 2.1%.

With c1ccc2c(c1)OCC(C1=NCCN1)O2 (stereo not given) as the compound, how does the “viability change, negative = cytotoxic” value read?
Its value is 19.8% [at 42.5 µM].

With CCOP(=S)(OCC)Oc1ccc(S(C)=O)cc1 (stereo not given) as the compound, how does the “viability change, negative = cytotoxic” value read?
The value was 0.142%.

Which “viability change, negative = cytotoxic” value does the source give for [P]#[In] here?
Its value is -2.26%.

With ClC1=C(Cl)[C@]2(Cl)[C@H]3[C@H]([C@H]4C=C[C@H]3C4)[C@@]1(Cl)C2(Cl)Cl as the compound, how does the “viability change, negative = cytotoxic” value read?
The value was -7.51%.

With Nc1c(Br)cc([N+](=O)[O-])cc1[N+](=O)[O-] as the compound, how does the “viability change, negative = cytotoxic” value read?
The value was 4.82%.

For CCCCCCCCCCCOC(=O)c1ccccc1C(=O)OCCCCCCCCCCC, which Potency is on record?
The Potency was “inactive”.

For Cn1c(N)nc2c3cccnc3ccc21, which “viability change, negative = cytotoxic” value is on record?
Its value is -1.65%.

Which Potency does the source give for CCCCOCCOP(=O)(OCCOCCCC)OCCOCCCC here?
The Potency was “inactive”.

Which “viability change, negative = cytotoxic” value does the source give for Cl/C=C\CCl here?
The value was 10.5%.

For OC[P+](CO)(CO)CO, which Potency is on record?
Its Potency is “inactive”.

Which “viability change, negative = cytotoxic” value does the source give for Cc1cccc2sc3nncn3c12 here?
The value was 2.19%.

Which “viability change, negative = cytotoxic” value does the source give for CC(=O)c1cc(C(C)(C)C)cc2c1CCC2(C)C here?
Its value is -2.05%.

For CC1NCCOC1c1ccccc1 (stereo not given), which “viability change, negative = cytotoxic” value is on record?
Its value is 7.97% [at 42.5 µM].

Which “viability change, negative = cytotoxic” value does the source give for CCOP(=S)(OCC)Oc1nc(Cl)c(Cl)cc1Cl here?
Its value is -8.45%.

Which “viability change, negative = cytotoxic” value does the source give for CCOC(=O)N(C)C(=O)CSP(=S)(OCC)OCC here?
The value was -4.71%.

For [O-][Cl+2]([O-])O, which Potency is on record?
The Potency was “inactive”.

Which Potency does the source give for O=[N+]([O-])O here?
Its Potency is “inactive”.

For CCC(C)(CC)c1cc(NC(=O)c2c(OC)cccc2OC)on1, which Potency is on record?
Its Potency is “inactive”.

Which “viability change, negative = cytotoxic” value does the source give for CC(C)(C)N(NC(=O)c1ccc(Cl)cc1)C(=O)c1ccccc1 here?
The value was 0.7%.

With N#CCNCC#N as the compound, how does the “viability change, negative = cytotoxic” value read?
Its value is 5.26%.

Which Potency does the source give for O=S(=O)(c1ccc(Cl)cc1)c1cc(Cl)c(Cl)cc1Cl here?
The Potency was “inactive”.

Which “viability change, negative = cytotoxic” value does the source give for COC1CC(=C(c2cccs2)c2cccs2)C[N+](C)(C)C1 (stereo not given) here?
The value was 0.721% [at 42.5 µM].

Which “viability change, negative = cytotoxic” value does the source give for Cc1cc(C)c(C(=O)P(=O)(C(=O)c2c(C)cc(C)cc2C)c2ccccc2)c(C)c1 here?
The value was 0.679%.

Which Potency does the source give for O=C(O)C(F)(F)C(F)(F)C(F)(F)C(F)(F)C(F)(F)C(F)(F)C(F)(F)F here?
The Potency was “inactive”.

For O=S(=O)(Cl)Cl, which “viability change, negative = cytotoxic” value is on record?
The value was -3.56%.

Which “viability change, negative = cytotoxic” value does the source give for CN(C)N here?
The value was -2.16%.

For C=CC(=O)OCC(C)O (stereo not given), which “viability change, negative = cytotoxic” value is on record?
The value was 0.595%.

For CCc1cccc(CC)c1N(COC)C(=O)CCl, which Potency is on record?
Its Potency is “inactive”.

Experiment: cAMP Responsive Elements (CRE) small molecule agonists, cell-based qHTS assay: qHTS cell viability counter screen (AID 2060914); also: nearly all actives have a fitted effect of over 50% in size
Settings: CRE-bla HEK293T viability, CellTiter-Glo luminescence, 5 h; series mostly up to 92.4 µM; activity change, negative = cytotoxicity: at the top concentration
In short: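 In the same wells as the reporter read, viability of CRE-bla HEK 293T cells was quantified by CellTiter-Glo luminescence after a 3 h compound exposure.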

With CCOc1cc(Oc2ccc(C(F)(F)F)cc2Cl)ccc1[N+](=O)[O-] as the compound, how does the “activity change, negative = cytotoxicity” value read?
Its value is -15.3%.

For COc1ccc(CO)cc1, which “activity change, negative = cytotoxicity” value is on record?
Its value is 5.85%.

For CCNc1nc(NC(C)C)nc(OC)n1, which “activity change, negative = cytotoxicity” value is on record?
Its value is 24.4%.

For CC1CCC(C(C)C)C(OC(=O)c2ccccc2N)C1 (stereo not given), which Potency is on record?
Its Potency is 53.7 µM (active).

For CCCN(CCC)c1c([N+](=O)[O-])cc(S(C)(=O)=O)cc1[N+](=O)[O-], which “activity change, negative = cytotoxicity” value is on record?
The value was -2.48%.

With Clc1ccc(-c2ccc(Cl)c(Cl)c2Cl)c(Cl)c1Cl as the compound, how does the “activity change, negative = cytotoxicity” value read?
Its value is 0.404%.

With O=c1oc2ccccc2c(O)c1Cc1c(O)c2ccccc2oc1=O as the compound, how does the “activity change, negative = cytotoxicity” value read?
Its value is 4.48% [at 42.5 µM].

Which “activity change, negative = cytotoxicity” value does the source give for CCOP(=S)(OCC)Oc1cc(-c2ccccc2)on1 here?
Its value is -10.5%.

Which Potency does the source give for C[C@H]1CCCC(=O)CCC/C=C/c2cc(O)cc(O)c2C(=O)O1 here?
Its Potency is “inactive”.

With C1CCNCC1 as the compound, how does the “activity change, negative = cytotoxicity” value read?
The value was -5.38%.

For COP(=S)(OC)Oc1cc(Cl)c(I)cc1Cl, which “activity change, negative = cytotoxicity” value is on record?
Its value is 0.379%.

Which “activity change, negative = cytotoxicity” value does the source give for CCCCOC(=O)CCC(=O)OCCCC here?
Its value is 2.76%.

Which “activity change, negative = cytotoxicity” value does the source give for c1ccc2c(c1)OCC(C1=NCCN1)O2 (stereo not given) here?
The value was 15.4% [at 42.5 µM].

Which “activity change, negative = cytotoxicity” value does the source give for CCOP(=S)(OCC)Oc1ccc(S(C)=O)cc1 (stereo not given) here?
The value was -2.28%.

With [P]#[In] as the compound, how does the “activity change, negative = cytotoxicity” value read?
Its value is -5.36%.

Which “activity change, negative = cytotoxicity” value does the source give for ClC1=C(Cl)[C@]2(Cl)[C@H]3[C@H]([C@H]4C=C[C@H]3C4)[C@@]1(Cl)C2(Cl)Cl here?
The value was -21.6%.

With Nc1c(Br)cc([N+](=O)[O-])cc1[N+](=O)[O-] as the compound, how does the “activity change, negative = cytotoxicity” value read?
Its value is -20.8%.

Which Potency does the source give for CCCCCCCCCCCOC(=O)c1ccccc1C(=O)OCCCCCCCCCCC here?
The Potency was “inactive”.

For Cn1c(N)nc2c3cccnc3ccc21, which “activity change, negative = cytotoxicity” value is on record?
Its value is 1.01%.

For CCCCOCCOP(=O)(OCCOCCCC)OCCOCCCC, which Potency is on record?
The Potency was “inactive”.

With Cl/C=C\CCl as the compound, how does the “activity change, negative = cytotoxicity” value read?
The value was 0.753%.

With OC[P+](CO)(CO)CO as the compound, how does the Potency read?
The Potency was “inactive”.

For Cc1cccc2sc3nncn3c12, which “activity change, negative = cytotoxicity” value is on record?
Its value is -5.45%.

For CC(=O)c1cc(C(C)(C)C)cc2c1CCC2(C)C, which “activity change, negative = cytotoxicity” value is on record?
The value was 2.13%.

Which “activity change, negative = cytotoxicity” value does the source give for CC1NCCOC1c1ccccc1 (stereo not given) here?
The value was -6.71% [at 42.5 µM].

Which “activity change, negative = cytotoxicity” value does the source give for CCOP(=S)(OCC)Oc1nc(Cl)c(Cl)cc1Cl here?
The value was -17.4%.

For CCOC(=O)N(C)C(=O)CSP(=S)(OCC)OCC, which “activity change, negative = cytotoxicity” value is on record?
The value was -3.71%.

For [O-][Cl+2]([O-])O, which Potency is on record?
The Potency was “inactive”.

With O=[N+]([O-])O as the compound, how does the Potency read?
Its Potency is “inactive”.

For CCC(C)(CC)c1cc(NC(=O)c2c(OC)cccc2OC)on1, which Potency is on record?
The Potency was “inactive”.

For CC(C)(C)N(NC(=O)c1ccc(Cl)cc1)C(=O)c1ccccc1, which “activity change, negative = cytotoxicity” value is on record?
Its value is 12.1%.

For N#CCNCC#N, which “activity change, negative = cytotoxicity” value is on record?
The value was 22.6%.

With O=S(=O)(c1ccc(Cl)cc1)c1cc(Cl)c(Cl)cc1Cl as the compound, how does the Potency read?
Its Potency is “inactive”.

With COC1CC(=C(c2cccs2)c2cccs2)C[N+](C)(C)C1 (stereo not given) as the compound, how does the “activity change, negative = cytotoxicity” value read?
Its value is -12.2% [at 42.5 µM].

For Cc1cc(C)c(C(=O)P(=O)(C(=O)c2c(C)cc(C)cc2C)c2ccccc2)c(C)c1, which “activity change, negative = cytotoxicity” value is on record?
Its value is -9.97%.

With O=C(O)C(F)(F)C(F)(F)C(F)(F)C(F)(F)C(F)(F)C(F)(F)C(F)(F)F as the compound, how does the “activity change, negative = cytotoxicity” value read?
Its value is 4.51%.

Which “activity change, negative = cytotoxicity” value does the source give for O=S(=O)(Cl)Cl here?
The value was -17.2%.

With CN(C)N as the compound, how does the “activity change, negative = cytotoxicity” value read?
Its value is 1.07%.

With C=CC(=O)OCC(C)O (stereo not given) as the compound, how does the “activity change, negative = cytotoxicity” value read?
Its value is 24%.

Which Potency does the source give for CCc1cccc(CC)c1N(COC)C(=O)CCl here?
The Potency was “inactive”.
